# Reference: PubChem BioAssay (EPA / NIEHS)
# The source made the active and inactive calls. Rule for the calls: active = hit-call score of the fitted dose curve at least 0.9, where 1 is the maximum; inactive = score below 0.9.
# What was measured:
# [1] = ATG_CRE_CIS: Attagene CIS-FACTORIAL HepG2 Assay for human cAMP Responsive Element (CRE) binding protein 3 (AID 2282926); settings: HepG2 CRE cis-reporter, Attagene multiplexed mRNA; actives raise or lower the signal
# How it was run: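 Transfected HepG2 were treated for 24 hours, then RNA was extracted and reporter cDNA amplified with sequence-specific primers. Labelled fragments were separated by capillary electrophoresis, and the CRE signal was fitted bidirectionally with DMSO as baseline.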
# [2] = molecular target: CCAAT/enhancer-binding protein beta (Homo sapiens) (UniProt P17676); experiment: ATG_C_EBP_CIS: Attagene CIS-FACTORIAL HepG2 Assay for human CCAAT/Enhancer Binding Protein (C/EBP) beta (AID 2282927); settings: HepG2 Attagene cis-factorial transcription factor reporter; actives raise or lower the signal
# How it was run: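 Transiently transfected HepG2 (MRTU library, endogenous TF-driven promoters); 24 h dosing; total RNA → oligo(dT) RT → PCR → 6-FAM primer extension → HpaI digest → CE; fit bidirectionally vs DMSO.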
# [3] = ATG_CMV_CIS: Attagene CIS-FACTORIAL HepG2 Assay for human CMV (Internal Marker) (AID 2282928); settings: HepG2 CMV promoter reporter, transcription factor profiling; actives raise or lower the signal;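 note: endpoint acts as a background internal control marker rather than a target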
# How it was run: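 HepG2 cells transiently transfected with multiple cis-regulated reporter units; 24 h compound exposure. Reporter mRNA quantified by RT-PCR, 6-FAM primer-extension labeling, HpaI digestion and capillary electrophoresis; bidirectional fitting against DMSO baseline.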
# [4] = ATG_DR4_LXR_CIS: Attagene CIS-FACTORIAL HepG2 Assay for human Liver X Receptor (LXR), DR4 submotif (AID 2282929); settings: HepG2 Attagene DR4 cis-reporter, mRNA transcription; actives raise or lower the signal
# How it was run: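 Cells were transfected with multiple reporter transcription units, exposed to chemicals for 24 hours, then lysed for RNA. Reporter mRNA induction was measured by RT-PCR with capillary electrophoresis detection and fitted in both directions relative to DMSO.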
# [5] = ATG_AP_2_CIS: Attagene CIS-FACTORIAL HepG2 Assay for human Activator Protein 2 (AP-2) (AID 2282932); settings: HepG2 AP-2 cis-reporter, Attagene transcription factor profiling; actives raise or lower the signal
# How it was run: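 HepG2 cells transiently transfected with cis-element reporter units and exposed for 24 h. Reporter mRNA measured by RT-PCR, FAM labelling, HpaI digestion and capillary electrophoresis. Changes in either direction fitted relative to DMSO.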
# [6] = ATG_BRE_CIS: Attagene CIS-FACTORIAL HepG2 Assay for human Bone Morphogenetic Protein (BMP) Response Element (BRE) (AID 2282933); settings: HepG2 BMP response element reporter, Attagene transcription factor profiling; actives raise or lower the signal
# How it was run: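 HepG2 cells transiently transfected with multiplexed cis-element reporter units were dosed with chemical for 24 h. Reporter mRNA was measured by RT-PCR with fluorescent labelling, HpaI digestion and capillary electrophoresis; bidirectional fitting relative to DMSO.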
# [7] = molecular target: Retinoic acid receptor alpha (Homo sapiens) (UniProt P10276); experiment: ATG_DR5_RAR_CIS: Attagene CIS-FACTORIAL HepG2 Assay for human Retinoic Acid Receptor Alpha (RARE), DR5 submotif (AID 2282934); settings: HepG2 Attagene cis-factorial RARE DR5 reporter, mRNA; actives raise or lower the signal
# How it was run: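 Read-out: DR5-driven reporter transcript measured by RT-PCR, 6-FAM primer extension, HpaI digest and capillary electrophoresis. Human HepG2 liver cells carry transiently transfected cis-element reporter constructs; dosing lasts 24 h. Gain or loss of signal fitted against DMSO baseline.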
# [8] = molecular target: Transcription factor E2F1 (Homo sapiens) (UniProt Q01094); experiment: ATG_E2F_CIS: Attagene CIS-FACTORIAL HepG2 Assay for human E2F Transcription Factor 1 (AID 2282935); settings: HepG2 Attagene cis-reporter, E2F reporter RNA transcripts; actives raise or lower the signal
# How it was run: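 Endogenous E2F1 activity read through cis-promoter reporter units transfected into HepG2. After 24 h compound treatment, reporter mRNA measured by RT-PCR, HpaI digestion and capillary electrophoresis. Bidirectional fit versus DMSO.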
# [9] = ATG_E_Box_CIS: Attagene CIS-FACTORIAL HepG2 Assay for human Enhancer Box (E-box) (AID 2282936); settings: HepG2 E-box cis-reporter transcription, actives raise or lower the signal
# How it was run: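 HepG2 cells transiently transfected with multiplexed cis-element reporter units, dosed 24 h; reporter mRNA quantified by RT-PCR, 6-FAM labelling, HpaI digestion and capillary electrophoresis. E-box (USF1) signal fitted bidirectionally vs DMSO.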
# [10] = ATG_M_61_CIS: Attagene CIS-FACTORIAL HepG2 Assay for M61 Transcription Factor (Internal Marker) (AID 2282937); settings: HepG2 Attagene CIS-FACTORIAL M61 internal marker reporter; actives raise or lower the signal
# How it was run: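 Cells were transfected with reporter units under cis-regulatory promoters, treated with chemicals for 24 h, then lysed for RNA. Reporter transcripts were quantified by RT-PCR and capillary electrophoresis, and activity was fitted bidirectionally against DMSO.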
# [11] = ATG_EGR_CIS: Attagene CIS-FACTORIAL HepG2 Assay for human Early Growth Response 1 (EGR1) (AID 2282938); settings: HepG2 Attagene CIS-FACTORIAL EGR reporter mRNA; actives raise or lower the signal
# How it was run: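 Endogenous TF activity in HepG2 liver cells was gauged through cis-promoter reporter constructs transiently transfected. After 24 h dosing, reporter mRNA was quantified by RT-PCR and capillary electrophoresis, and curves fitted in both directions versus DMSO.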
# [12] = ATG_M_19_CIS: Attagene CIS-FACTORIAL HepG2 Assay for M19 Transcription Factor (Internal Marker) (AID 2282939); settings: HepG2 Attagene CIS-FACTORIAL M19 internal marker reporter; actives raise or lower the signal
# How it was run: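 HepG2 cells transiently transfected with cis-regulated multiple reporter transcription units were dosed for 24 h; reporter mRNA was quantified by RT-PCR, 6-FAM primer-extension labelling, HpaI digestion and capillary electrophoresis, with bidirectional fitting against DMSO baseline.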
# [13] = ATG_Ets_CIS: Attagene CIS-FACTORIAL HepG2 Assay for human Erythroblast Transformation Specific (ETS) (AID 2282941); settings: HepG2 ETS cis-reporter transcription, actives raise or lower the signal
# How it was run: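 HepG2 cells transiently transfected with cis-promoter reporter transcription units were dosed for 24 h; reporter mRNA was measured by RT-PCR, 6-FAM primer extension, HpaI digestion and capillary electrophoresis, with bidirectional fitting against DMSO baseline.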
# [14] = molecular target: Hepatocyte nuclear factor 3-beta (Homo sapiens) (UniProt Q9Y261); experiment: ATG_FoxA2_CIS: Attagene CIS-FACTORIAL HepG2 Assay for human Forkhead box A2 (FOXA2) (AID 2282942); settings: HepG2 cis-reporter transcription factor activity, 24 h; actives raise or lower the signal
# How it was run: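 Endogenous transcription factor activity was read in HepG2 cells carrying transiently transfected cis-promoter reporter units. After 24 h dosing, reporter mRNA was quantified by RT-PCR and capillary electrophoresis, and values fitted bidirectionally versus DMSO.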
# [15] = ATG_FoxO_CIS: Attagene CIS-FACTORIAL HepG2 Assay for human Forkhead box O (FoxO) (AID 2282943); settings: HepG2 Attagene cis-reporter, FoxO element, mRNA; actives raise or lower the signal
# How it was run: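 Read-out: fluorescence of 6-FAM-labelled reporter cDNA fragments resolved by capillary electrophoresis. Transiently transfected HepG2 cells were dosed for 24 h; activity fitted in both directions relative to DMSO controls.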
# [16] = ATG_GLI_CIS: Attagene CIS-FACTORIAL HepG2 Assay for human Zinc Finger Protein GLI1 (AID 2282945); settings: HepG2, Attagene cis-factorial reporter mRNA, GLI element; actives raise or lower the signal
# How it was run: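 Transiently transfected HepG2 cells report endogenous transcription factor activity via cis-element-driven reporter units. After 24 h compound exposure, reporter mRNA was measured by RT-PCR with capillary electrophoresis; bidirectional fitting against DMSO baseline.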
# [17] = ATG_AP_1_CIS: Attagene CIS-FACTORIAL HepG2 Assay for human Activator Protein 1 (AP-1) (AID 2282931); settings: HepG2 Attagene cis-factorial AP-1 reporter mRNA; actives raise or lower the signal
# How it was run: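 Endogenous transcription-factor activity in human HepG2 liver cells is read through a cis-promoter reporter transcript, sampled 24 h after dosing. Detection uses RT-PCR with capillary electrophoresis; values come from bidirectional fitting relative to DMSO.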
# [18] = ATG_GATA_CIS: Attagene CIS-FACTORIAL HepG2 Assay for human GATA Binding Protein (AID 2282944); settings: HepG2 GATA cis-element reporter, Attagene multiplex mRNA; actives raise or lower the signal
# How it was run: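 HepG2 cells transiently transfected with multiplexed cis-element reporter units reflecting endogenous transcription factor activity; reporter mRNA measured after 24 h dosing by RT-PCR, 6-FAM labeling, HpaI digestion and capillary electrophoresis. Bidirectional fitting versus DMSO baseline.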
# [19] = molecular target: Aryl hydrocarbon receptor (Homo sapiens) (UniProt P35869); experiment: ATG_Ahr_CIS: Attagene CIS-FACTORIAL HepG2 Assay for human Aryl Hydrocarbon Receptor (Ahr) (AID 2282930); settings: HepG2 AhR cis-factorial reporter transcription; actives raise or lower the signal
# How it was run: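 Read-out: reporter mRNA quantified by RT-PCR with fluorescent primer extension and capillary electrophoresis. Human HepG2 liver cells carried transfected cis-promoter reporter units and were exposed to chemical for 24 h; gain or loss fitted relative to DMSO.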
# Transcription factor E2F1 (Homo sapiens), sequence (Q01094 whole entry, looked up): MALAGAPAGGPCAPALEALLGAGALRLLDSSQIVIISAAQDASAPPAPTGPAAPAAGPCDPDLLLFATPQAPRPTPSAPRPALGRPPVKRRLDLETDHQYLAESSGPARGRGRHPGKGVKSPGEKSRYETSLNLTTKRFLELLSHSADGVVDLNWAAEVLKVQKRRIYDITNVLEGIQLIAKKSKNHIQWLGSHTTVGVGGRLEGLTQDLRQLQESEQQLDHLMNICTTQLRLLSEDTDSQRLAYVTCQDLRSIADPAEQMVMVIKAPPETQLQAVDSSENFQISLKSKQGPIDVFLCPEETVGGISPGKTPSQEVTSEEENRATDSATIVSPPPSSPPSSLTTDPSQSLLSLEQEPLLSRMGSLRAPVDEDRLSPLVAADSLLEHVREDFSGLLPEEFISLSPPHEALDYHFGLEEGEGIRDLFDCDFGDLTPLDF
# CCAAT/enhancer-binding protein beta (Homo sapiens), sequence (P17676 whole entry, looked up): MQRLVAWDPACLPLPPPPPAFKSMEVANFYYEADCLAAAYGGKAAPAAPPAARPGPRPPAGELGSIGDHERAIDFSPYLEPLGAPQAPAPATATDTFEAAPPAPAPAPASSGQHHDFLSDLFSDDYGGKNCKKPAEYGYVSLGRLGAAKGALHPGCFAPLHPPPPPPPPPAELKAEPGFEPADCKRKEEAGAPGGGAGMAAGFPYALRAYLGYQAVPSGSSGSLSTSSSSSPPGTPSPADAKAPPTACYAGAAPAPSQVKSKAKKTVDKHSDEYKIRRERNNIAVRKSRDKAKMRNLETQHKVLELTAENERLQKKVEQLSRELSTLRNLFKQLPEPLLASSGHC
# Hepatocyte nuclear factor 3-beta (Homo sapiens), sequence (Q9Y261 whole entry, looked up): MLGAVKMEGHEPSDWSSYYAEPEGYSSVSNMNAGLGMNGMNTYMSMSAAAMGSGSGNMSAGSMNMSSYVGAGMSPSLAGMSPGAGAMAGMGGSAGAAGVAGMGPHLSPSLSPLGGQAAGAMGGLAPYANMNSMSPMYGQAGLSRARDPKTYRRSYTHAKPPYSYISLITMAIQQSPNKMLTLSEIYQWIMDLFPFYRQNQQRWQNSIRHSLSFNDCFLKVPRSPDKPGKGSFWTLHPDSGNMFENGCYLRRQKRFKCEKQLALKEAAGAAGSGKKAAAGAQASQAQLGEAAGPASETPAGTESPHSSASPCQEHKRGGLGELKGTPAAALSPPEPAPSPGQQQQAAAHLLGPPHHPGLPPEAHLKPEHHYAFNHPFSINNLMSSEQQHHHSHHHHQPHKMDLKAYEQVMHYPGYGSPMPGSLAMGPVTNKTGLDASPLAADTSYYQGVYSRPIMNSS
# Retinoic acid receptor alpha (Homo sapiens), sequence (P10276 whole entry, looked up): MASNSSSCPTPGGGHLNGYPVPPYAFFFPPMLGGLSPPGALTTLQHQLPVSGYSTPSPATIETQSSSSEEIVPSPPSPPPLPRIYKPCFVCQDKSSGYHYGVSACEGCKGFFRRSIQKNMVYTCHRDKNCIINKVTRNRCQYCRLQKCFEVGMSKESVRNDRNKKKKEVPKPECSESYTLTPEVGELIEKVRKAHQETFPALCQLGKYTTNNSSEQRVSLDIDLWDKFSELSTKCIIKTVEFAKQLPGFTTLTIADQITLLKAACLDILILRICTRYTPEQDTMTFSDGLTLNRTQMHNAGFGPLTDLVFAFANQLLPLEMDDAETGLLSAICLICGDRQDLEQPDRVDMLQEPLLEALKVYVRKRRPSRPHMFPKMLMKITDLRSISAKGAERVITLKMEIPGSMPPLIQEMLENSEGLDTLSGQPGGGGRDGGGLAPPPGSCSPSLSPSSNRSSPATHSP
# Aryl hydrocarbon receptor (Homo sapiens), sequence (P35869 whole entry, looked up): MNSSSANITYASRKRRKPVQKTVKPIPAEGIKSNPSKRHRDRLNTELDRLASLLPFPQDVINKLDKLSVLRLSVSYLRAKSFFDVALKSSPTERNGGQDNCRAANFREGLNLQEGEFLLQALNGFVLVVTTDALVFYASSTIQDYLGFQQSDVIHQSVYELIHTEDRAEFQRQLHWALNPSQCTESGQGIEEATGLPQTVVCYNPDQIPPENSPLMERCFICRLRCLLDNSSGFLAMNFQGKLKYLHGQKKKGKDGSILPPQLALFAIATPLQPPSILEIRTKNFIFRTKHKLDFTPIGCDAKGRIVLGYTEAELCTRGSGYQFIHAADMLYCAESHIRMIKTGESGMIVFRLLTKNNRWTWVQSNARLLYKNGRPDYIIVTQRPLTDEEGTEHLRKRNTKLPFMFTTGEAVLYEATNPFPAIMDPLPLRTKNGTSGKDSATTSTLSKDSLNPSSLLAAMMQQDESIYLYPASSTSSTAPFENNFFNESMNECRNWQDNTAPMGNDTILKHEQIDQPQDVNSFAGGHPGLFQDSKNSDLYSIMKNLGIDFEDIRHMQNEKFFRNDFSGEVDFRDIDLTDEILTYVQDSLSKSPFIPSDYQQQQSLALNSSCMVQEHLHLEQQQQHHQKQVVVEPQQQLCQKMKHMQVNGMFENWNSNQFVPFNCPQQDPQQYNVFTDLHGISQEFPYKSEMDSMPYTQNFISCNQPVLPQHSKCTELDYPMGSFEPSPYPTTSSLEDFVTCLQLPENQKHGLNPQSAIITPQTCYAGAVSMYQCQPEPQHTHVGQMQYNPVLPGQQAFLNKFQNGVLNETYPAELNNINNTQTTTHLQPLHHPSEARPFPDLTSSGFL
smiles,measurement,setting,value
C#CC(C)(O)CC(C)C (configuration not stated),outcome,[1],inactive
same,outcome,[2],inactive
same,outcome,[3],inactive
same,outcome,[4],inactive
same,outcome,[5],inactive
same,outcome,[6],inactive
same,outcome,[7],inactive
same,outcome,[8],inactive
same,outcome,[9],inactive
same,outcome,[10],inactive
same,outcome,[11],inactive
same,outcome,[12],inactive
same,outcome,[13],inactive
same,outcome,[14],inactive
same,outcome,[15],inactive
same,outcome,[16],inactive
COc1cccc(OC)c1O,outcome,[1],inactive
same,outcome,[2],inactive
same,outcome,[3],inactive
same,outcome,[4],inactive
same,outcome,[17],inactive
same,outcome,[5],inactive
same,outcome,[6],inactive
same,outcome,[7],inactive
same,outcome,[8],inactive
same,outcome,[10],inactive
same,outcome,[11],inactive
same,outcome,[12],inactive
same,outcome,[13],inactive
same,outcome,[14],inactive
same,outcome,[15],inactive
same,outcome,[16],inactive
Cc1ccc(OC(=O)c2ccccc2O)cc1,outcome,[1],inactive
same,outcome,[2],inactive
same,outcome,[3],inactive
same,outcome,[4],inactive
same,AC50,[17],122 µM (active)
same,outcome,[5],inactive
same,outcome,[6],inactive
same,outcome,[7],inactive
same,outcome,[8],inactive
same,outcome,[9],inactive
same,outcome,[10],inactive
same,outcome,[11],inactive
same,outcome,[12],inactive
same,outcome,[13],inactive
same,outcome,[14],inactive
same,outcome,[15],inactive
same,outcome,[18],inactive
same,outcome,[16],inactive
Oc1ccc2cc(SSc3ccc4cc(O)ccc4c3)ccc2c1,AC50,[1],62 µM (active)
same,AC50,[2],131 µM (active)
same,AC50,[3],26 µM (active)
same,outcome,[4],inactive
same,outcome,[5],inactive
same,AC50,[6],57 µM (active)
same,outcome,[7],inactive
same,outcome,[8],inactive
same,outcome,[9],inactive
same,outcome,[10],inactive
same,AC50,[11],27.7 µM (active)
same,outcome,[12],inactive
same,outcome,[13],inactive
same,outcome,[14],inactive
same,outcome,[15],inactive
same,outcome,[18],inactive
same,outcome,[16],inactive
NCc1ccco1,outcome,[1],inactive
same,outcome,[2],inactive
same,outcome,[3],inactive
same,outcome,[4],inactive
same,outcome,[17],inactive
same,outcome,[5],inactive
same,outcome,[6],inactive
same,outcome,[7],inactive
same,outcome,[8],inactive
same,outcome,[10],inactive
same,outcome,[11],inactive
same,outcome,[12],inactive
same,outcome,[13],inactive
same,outcome,[14],inactive
same,outcome,[15],inactive
same,outcome,[18],inactive
same,outcome,[16],inactive
CCCCCC(C=O)=Cc1ccccc1,outcome,[1],inactive
same,outcome,[2],inactive
same,outcome,[3],inactive
same,outcome,[4],inactive
same,outcome,[19],inactive
same,outcome,[5],inactive
same,outcome,[6],inactive
same,outcome,[7],inactive
same,outcome,[10],inactive
same,outcome,[11],inactive
same,outcome,[12],inactive
same,outcome,[13],inactive
same,outcome,[14],inactive
same,outcome,[15],inactive
same,outcome,[18],inactive
same,outcome,[16],inactive
CCC(=O)O[C@@H]1C[C@H]2CC[C@]1(C)C2(C)C,outcome,[1],inactive
same,outcome,[2],inactive
same,outcome,[3],inactive
same,outcome,[4],inactive
same,outcome,[19],inactive
same,outcome,[5],inactive
same,outcome,[6],inactive
same,outcome,[7],inactive
same,outcome,[9],inactive
same,outcome,[10],inactive
same,outcome,[11],inactive
same,outcome,[12],inactive
same,outcome,[13],inactive
same,outcome,[14],inactive
same,outcome,[15],inactive
same,outcome,[18],inactive
same,outcome,[16],inactive
